Screening results from PubChem BioAssay.
Rows were chosen to be rich in hits. Some 11% of all compounds tested hit in one or more screens of this group.
G9a block = qHTS Assay for Inhibitors of Histone Lysine Methyltransferase G9a; Histone-lysine N-methyltransferase EHMT2 (Homo sapiens), Q96KQ7; G9a H3K9 monomethylation, AlphaScreen, 2 h; Potency, µM (doses to about 102 µM), for the others: at the highest dose activity, negative = inhibition, hits mostly inhibitors; hit rate 8.8% among 350,000; also: potency is read from the fitted curve at half-maximal effect; % is scaled to controls: 0 for no effect and ±100 for the full control effect; nearly all actives have a fitted effect of over 75% in size
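Compounds were preincubated with 20 nM G9a for 15 min, after which biotinylated H3K9 peptide (500 nM) and SAM (20 uM) started a 2 h room-temperature reaction. Monomethylated product was quantified by antibody-based AlphaScreen chemiluminescence.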
JMJD2A Tudor inh = qHTS Assay for Inhibitors of JMJD2A-Tudor Domain. Lysine-specific demethylase 4A (Homo sapiens), O75164. AlphaScreen JMJD2A-Tudor / H3K4me3 peptide binding. Potency, µM (highest dose often 114 µM), for inactives: at the top dose activity change, negative = inhibition, usual class: inhibitors. hit rate 4.4% among 390,000. AID 504339, 2011; also: potency is read from the fitted curve at half-maximal effect; % is scaled to controls: 0 for no effect and ±100 for the full control effect; nearly all actives have a fitted effect of over 50% in size
HP1b chromo inh = HTS for Inhibitors of HP1-beta Chromodomain Interactions with Methylated Histone Tails; Chromobox protein homolog 1 (Homo sapiens), P83916; AlphaScreen HP1-beta / biotin-H3K9me3 peptide binding; Potency, µM (titrated, usually from 114 µM), for the others: at the highest dose activity change, negative = inhibition, most hits filed as inhibitors; hit rate 0.56% among 390,000; AID 540317, 2011; also: potency is read from the fitted curve at half-maximal effect; nearly all actives have a fitted effect of over 70% in size
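AlphaScreen: HP1-beta (50 nM) preformed 30 min with biotin-H3(1-18)K9me3 peptide (50 nM) in PBS pH 7.4, 0.01% Tween-20. Compound added for 30 min at RT, then streptavidin donor/nickel chelate acceptor beads (10 ug/mL) for 30 min.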
BAZ2B block = qHTS Assay for Inhibitors of BAZ2B. Bromodomain adjacent to zinc finger domain protein 2B (Homo sapiens), Q9UIF8. AlphaScreen BAZ2B-H3K14Ac peptide displacement. Potency, µM (doses to about 114 µM), inactives show at the highest dose activity change, negative = inhibition, hits mostly inhibitors. hit rate 4.4% among 360,000. AID 504333, 2011; also: potency is read from the fitted curve at half-maximal effect; % is scaled to controls: 0 for no effect and ±100 for the full control effect; nearly all actives have a fitted effect of over 60% in size
Target sequence (Q9UIF8 whole entry, looked up, the tested form may be a part): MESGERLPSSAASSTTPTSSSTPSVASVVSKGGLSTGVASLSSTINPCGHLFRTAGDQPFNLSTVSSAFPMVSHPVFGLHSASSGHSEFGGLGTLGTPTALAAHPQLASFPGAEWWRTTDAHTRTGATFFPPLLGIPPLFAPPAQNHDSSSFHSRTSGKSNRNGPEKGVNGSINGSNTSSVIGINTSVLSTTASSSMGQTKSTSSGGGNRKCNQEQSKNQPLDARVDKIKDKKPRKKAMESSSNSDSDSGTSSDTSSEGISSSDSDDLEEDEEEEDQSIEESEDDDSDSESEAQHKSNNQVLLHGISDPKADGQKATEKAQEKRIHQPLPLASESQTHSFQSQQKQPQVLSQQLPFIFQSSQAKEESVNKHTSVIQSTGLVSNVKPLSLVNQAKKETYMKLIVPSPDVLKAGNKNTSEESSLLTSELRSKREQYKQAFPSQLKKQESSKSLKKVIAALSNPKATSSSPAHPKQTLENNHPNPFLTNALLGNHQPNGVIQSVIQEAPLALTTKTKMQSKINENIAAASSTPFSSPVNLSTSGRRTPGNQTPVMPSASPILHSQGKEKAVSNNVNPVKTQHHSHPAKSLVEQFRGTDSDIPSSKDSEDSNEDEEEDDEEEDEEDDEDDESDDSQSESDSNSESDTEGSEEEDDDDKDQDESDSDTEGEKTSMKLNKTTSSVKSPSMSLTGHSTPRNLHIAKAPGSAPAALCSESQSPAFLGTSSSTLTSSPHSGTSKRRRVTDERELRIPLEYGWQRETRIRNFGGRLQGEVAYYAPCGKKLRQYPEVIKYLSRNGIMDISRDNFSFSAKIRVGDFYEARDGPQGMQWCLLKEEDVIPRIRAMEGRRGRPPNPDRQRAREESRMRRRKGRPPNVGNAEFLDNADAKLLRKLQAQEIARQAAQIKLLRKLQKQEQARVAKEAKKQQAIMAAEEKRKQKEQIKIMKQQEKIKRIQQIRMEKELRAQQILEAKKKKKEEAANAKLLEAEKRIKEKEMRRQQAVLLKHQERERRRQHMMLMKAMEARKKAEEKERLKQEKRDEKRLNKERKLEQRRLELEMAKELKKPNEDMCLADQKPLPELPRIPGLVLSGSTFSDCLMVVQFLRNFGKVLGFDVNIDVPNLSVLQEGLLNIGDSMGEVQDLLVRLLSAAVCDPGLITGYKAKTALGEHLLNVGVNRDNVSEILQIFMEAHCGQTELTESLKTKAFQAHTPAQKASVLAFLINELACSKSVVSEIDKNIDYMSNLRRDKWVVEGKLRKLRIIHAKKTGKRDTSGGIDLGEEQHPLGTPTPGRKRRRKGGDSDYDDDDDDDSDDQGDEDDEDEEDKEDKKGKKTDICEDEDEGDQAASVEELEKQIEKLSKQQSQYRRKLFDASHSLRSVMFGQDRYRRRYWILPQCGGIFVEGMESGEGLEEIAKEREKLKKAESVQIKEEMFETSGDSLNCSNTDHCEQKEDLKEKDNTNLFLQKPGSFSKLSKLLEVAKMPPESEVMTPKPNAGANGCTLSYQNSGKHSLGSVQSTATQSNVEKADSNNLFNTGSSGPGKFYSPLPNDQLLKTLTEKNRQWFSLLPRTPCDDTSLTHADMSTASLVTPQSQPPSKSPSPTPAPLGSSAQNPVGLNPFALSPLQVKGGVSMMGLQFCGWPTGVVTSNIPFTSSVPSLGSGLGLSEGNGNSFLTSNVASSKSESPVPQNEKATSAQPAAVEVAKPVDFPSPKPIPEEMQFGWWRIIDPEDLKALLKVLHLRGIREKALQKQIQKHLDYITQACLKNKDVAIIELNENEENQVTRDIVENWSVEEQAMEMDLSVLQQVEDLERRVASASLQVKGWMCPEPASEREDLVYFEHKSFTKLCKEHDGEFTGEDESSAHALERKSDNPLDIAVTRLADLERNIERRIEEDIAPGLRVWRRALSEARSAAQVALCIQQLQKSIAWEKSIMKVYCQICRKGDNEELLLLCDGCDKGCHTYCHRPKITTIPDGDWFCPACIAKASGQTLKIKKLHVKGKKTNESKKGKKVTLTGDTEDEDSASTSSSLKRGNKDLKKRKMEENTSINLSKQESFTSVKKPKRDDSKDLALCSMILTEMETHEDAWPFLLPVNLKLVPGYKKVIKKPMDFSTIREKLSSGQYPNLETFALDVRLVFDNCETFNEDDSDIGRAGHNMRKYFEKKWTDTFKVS
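BAZ2B 50 nM plus b-H3(5-23)K14Ac 50 nM, PBS pH 7.4/0.01% Tween-20, 30 min RT; compound added (max 110 uM), 30 min RT; streptavidin donor/Ni-chelate acceptor beads 10 ug/mL final, 20 min dark; AlphaScreen read.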
PI5P4K alpha inh = qHTS for Inhibitors of phosphatidylinositol 5-phosphate 4-kinase (PI5P4K); max response, %; PI5P4Kalpha enzyme, ADP-Glo luminescence, 60 min; active compounds read low; Phosphatidylinositol 5-phosphate 4-kinase type-2 alpha (Homo sapiens), P48426; hit rate 1.2% among 330,000; active = max response of -50% or lower; inconclusive = between -30% and -50%; inactive = -30% or higher; also: value at the top dose of about 77 µM; % is scaled to controls: 0 for no effect and ±100 for the full control effect
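PI5P4Kalpha ADP-Glo assay; 5 microM ATP final; 60 min RT reaction; HEPES pH 7.4/EGTA/CHAPS, 5% DMSO; controls lacking substrate or enzyme; luminescent end-point.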
L3MBTL1 inh = qHTS Assay for the Inhibitors of L3MBTL1. Lethal(3)malignant brain tumor-like protein 1 (Homo sapiens), Q9Y468. AlphaScreen L3MBTL1–H3K9me1 peptide binding. Potency, µM (doses to about 57.1 µM), without a hit: top-dose activity, negative = inhibition, hits mostly inhibitors. hit rate 0.66% among 230,000. AID 485360, 2010; also: potency is read from the fitted curve at half-maximal effect; % is scaled to controls: 0 for no effect and ±100 for the full control effect; nearly all actives have a fitted effect of over 60% in size
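L3MBTL1 (50 nM) pre-complexed 30 min with biotinylated H3(1-15)K9me1 peptide (75 nM), then compounds added for 30 min at room temperature; AlphaScreen streptavidin donor/nickel chelate acceptor beads (10 ug/mL final) read after 30 min dark incubation.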
An asterisk follows results filed as active; u = inconclusive; x = no result shown; [ ] = another dose, or the depositor's remark. Unless noted, calls follow the shape of the dose curve; as a rule, active = well fitted inhibition curve with a large enough effect; inconclusive = small, poorly fitted or top-dose-only effect; inactive = no such curve, though single readings can be large or run the other way.

SMILES	G9a block	JMJD2A Tudor inh	HP1b chromo inh	BAZ2B block	PI5P4K alpha inh	L3MBTL1 inh
COn1c2c(c3c4nonc4ccc31)CCCC2	10µM*	34%	103%	14%	x	x
COC(=O)C1=C(C)N(c2cc(Cl)cc(Cl)c2)C(=O)C1	45µM*	-20%	11%	-4%	0	-1%
Cc1cc(NCc2ccccn2)nc2ccccc12	12%	-20%	46%	-4%	x	x
CC(=O)N1CC(C)Oc2ccc(S(=O)(=O)NC(CC(=O)O)c3ccc(C)cc3C)cc21 (stereo not given)	79µM*	2%	22%[57 µM]	-2%	5	x
CCc1nnc(NC(=O)CN2CCN(c3cccc(OC)c3)CC2)s1	14µM*	-23%	14%	-10%	-3	-6%
COc1cccc(Cn2ncc3c4sc(C)cc4n(C)c3c2=O)c1	x	-19%	x	x	x	x
COc1cc(/C=C(\C#N)C(=O)Nc2cccc(C(=O)O)c2)ccc1OCc1ccc(Cl)cc1	-48%	u	2%	45µM*	-10	x
COc1cccc(NC(=O)Cn2c(=O)c3cccn3c3ccc(F)cc32)c1	-4%[59 µM]	-8%	39%	-12%	x	x
Clc1cccc(/C=N/N2CCN(Cc3ccccc3)CC2)c1	45µM*	50µM*	u	40µM*	13	-16%
CN(C)c1ccc(/C=N/c2cc(-c3ccccc3)nn2-c2ccccc2)cc1	u	u	-23%	10µM*	x	x
COc1cccc(CCNC(=O)c2c(O)nc3cc(C)ccn3c2=O)c1	6%[59 µM]	-20%	8%	5%	x	x
CC(=O)c1c(C)oc2c1C(=O)c1ccccc1C2=O	-13%	-21%	-3%	0%	-4	-9%
Cc1ccccc1OCCNc1cc(N2CCNCC2)ccc1[N+](=O)[O-]	32µM*	x	x	u	x	-12%
O=C1/C(=C/c2ccc(F)cc2)SC(=S)N1N1CCOCC1	35%[12.7 µM]	-23%	-21%	-28%	1	x
CCCc1cc(=O)[nH]c2nnc(SCC(=O)Nc3nnc(CC)s3)n12	-8%[12.7 µM]	25µM*	7%	6%	-21	-8%
O=C(NCC(c1ccco1)S(=O)(=O)c1cccs1)c1ccccc1F (stereo not given)	8%[59 µM]	0%	-3%	2%	x	x
CCOC(=O)c1cc(-c2ccc(/C=N\n3cnnc3)o2)ccc1Cl	-8%[59 µM]	-33%	3%	-6%	-3	-3%
O=C(/C=C/c1ccco1)N1CCN(S(=O)(=O)c2ccc(F)c(F)c2F)CC1	u	-8%	28%	-23%	1	x
CCOC(=O)c1ccc(Nc2nc3nonc3nc2Nc2cccc(C)c2C)cc1	-50%[59 µM]	u	-1%	22µM*	x	x
COc1ccccc1CNCc1ccc2c(c1)OCO2	x	x	x	x	1	x
CC1(C)Oc2ccc3ccc(=O)oc3c2/C(=C/NNC(N)=S)C1=O	7.1µM*	u	-24%	50µM*	-30	x
COc1ccc(Cc2nnc(NS(=O)(=O)c3ccc([N+](=O)[O-])cc3)s2)cc1	40µM*	-34%	-31%	u	-24	x
CCOC(=O)c1c(C)[nH]c(CCC(=O)NCc2cc(Br)ccc2OC)c1C	0%[59 µM]	u	1%[57 µM]	-21%	x	x
CN1CCc2c(sc3c2C(=O)NC(c2ccc(OC(=O)c4ccc(Cl)cc4)cc2)N3)C1 (stereo not given)	16µM*	-11%	22%	u	x	x
CCOC(=O)CC(NS(=O)(=O)c1cc(-c2cc(C)no2)ccc1C)c1ccc(C)cc1 (stereo not given)	-15%[59 µM]	-11%	5%	-11%	x	x
SMILES	G9a block	JMJD2A Tudor inh	HP1b chromo inh	BAZ2B block	PI5P4K alpha inh	L3MBTL1 inh
CCNc1ncc2nc(-c3cc(F)cc(F)c3)c(=O)n(Cc3cccs3)c2n1	-1%[12.7 µM]	x	x	x	x	x
CCOC(=O)c1c(NC(=O)COc2cccc(C(F)(F)F)c2)sc2c1CCCCC2	5.6µM*	-15%	-21%	-7%	x	x
CCc1ccc(NC(=O)c2sc(-n3nc(C)c(CCC(C)C)c3C)nc2C)cc1	10%[59 µM]	17%	66%	4%	x	x
Cc1cc(C)cc(NC(=O)c2ccc(S(=O)(=O)C(F)F)cc2)c1	50µM*	-9%	28%	7%	5	5%
S=c1nc(C23CC4CC(CC(C4)C2)C3)[nH][nH]1	-127%[59 µM]	3.5µM*	-31%	-6%	-16	4%
CCC(CO)Oc1cc(NC(=O)c2cccc(Cl)c2)c2ncn(C(C)C)c2c1 (stereo not given)	10%[0.501 µM]	u	26%	79µM*	-4	4%
CCCn1c(CCCNC(=O)c2ccccc2OC)nc2ccccc21	0%[59 µM]	-6%	28%	0%	x	x
Cc1ccc(S(=O)(=O)Cc2ccc(C(=O)N3CCN(c4cccc(C)c4C)CC3)o2)cc1	-3%	u	-6%	-34%	2	-6%
O=C(Cc1ccccc1)N(Cc1cccnc1)c1nc2c(F)cc(F)cc2s1	7%[59 µM]	-22%	1%	-10%	x	x
COc1cccc(C(=O)NCC(c2ccc3c(c2)OCO3)N2CCN(C)CC2)c1 (stereo not given)	-4%[59 µM]	-7%	54%[57 µM]	39%	x	x
COc1ccccc1CN1CC2(CCN(C(=O)c3ccncc3)CC2)C1	-10%[12.7 µM]	x	x	x	x	x
O=C(CN1CCN(c2ccccc2Cl)CC1)NC1CCCc2ccccc21 (stereo not given)	8.9µM*	1µM*	u	20µM*	27	1%
Cc1[nH]c2ccccc2c1/C=N/NC(=O)c1cc(C(C)(C)C)[nH]n1	x	-23%	-4%	71µM*	-15	x
CCNc1nc(NCC)nc(N/N=C/c2ccc(O)c(O)c2)n1	40µM*	-18%	37%	u	-1	-10%
Nc1ccc2c(c1)ncn2CCCn1cnc2cc(N)ccc21	-29%[59 µM]	45µM*	22%	79µM*	x	-2%
Cc1cc2c(c(=O)n1Cc1ccccc1)C1O[C@](c3ccsc3)(Cc3ccccc31)O2	x	x	x	10%[22.9 µM]	x	x
